Reference: ChEMBL document CHEMBL3988442, “University of Dundee, Small-Polar-MMV Screening Library” (2021)

Key:
[1] = target: T1, Aspartate--tRNA(Asp/Asn) ligase (Mycobacterium tuberculosis (strain ATCC 25618 / H37Rv)) (UniProt P9WFW3); test: Assay for Asp RNA synthetase-1 from Mycobacterium tuberculosis; assay type: functional; design: scale not given: direction of the effect not stated beside the values; conditions: 30 µM; also: in the data most compounds retested in dose-response had high values
T1 sequence (whole entry): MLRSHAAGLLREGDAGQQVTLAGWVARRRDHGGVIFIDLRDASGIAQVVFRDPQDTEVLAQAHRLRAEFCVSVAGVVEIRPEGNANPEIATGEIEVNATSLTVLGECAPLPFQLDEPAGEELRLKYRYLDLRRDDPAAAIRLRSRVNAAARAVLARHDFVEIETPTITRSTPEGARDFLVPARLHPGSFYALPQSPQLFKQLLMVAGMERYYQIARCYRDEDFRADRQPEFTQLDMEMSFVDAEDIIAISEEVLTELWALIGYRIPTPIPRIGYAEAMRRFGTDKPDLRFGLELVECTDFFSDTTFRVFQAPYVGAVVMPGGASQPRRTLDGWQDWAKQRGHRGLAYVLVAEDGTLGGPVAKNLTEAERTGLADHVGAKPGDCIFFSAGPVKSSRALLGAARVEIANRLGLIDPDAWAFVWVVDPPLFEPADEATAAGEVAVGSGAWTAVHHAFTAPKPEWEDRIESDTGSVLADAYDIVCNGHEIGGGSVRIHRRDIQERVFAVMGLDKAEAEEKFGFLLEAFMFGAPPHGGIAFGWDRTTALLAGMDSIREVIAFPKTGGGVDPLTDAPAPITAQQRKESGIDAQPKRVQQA

[2] = target: Shiga toxin 2 (Escherichia coli O157:H7) (UniProt P09385+P09386); test: E. coli 0.157:H7 Shiga Toxin SOP - stx2 screening assay; assay type: functional; design: scale not given: direction of the effect not stated beside the values; conditions: 30 µM

Row | SMILES | Percent Effect [1] [%] | Percent Effect [2] [%]
1 | COC(C(=O)N1CCN(c2cccc(Cl)c2)C(=O)C1)c1ccccc1 (stereo unspecified) | 0.0112 | -0.212
2 | COc1ccc(CN2CCn3cc(CN4CCN(C)CC4)nc3C2)cc1 | -1.67 | 10.3
3 | CC(C)C1CN(C(=O)c2ccc(N3CCCC3)nc2)CCS1 (stereo unspecified) | 12.9 | -43
4 | O=C1CC(c2ccccc2)C2(CCN(Cc3ccccn3)CC2)N1 (stereo unspecified) | 2.57 | -17.4
5 | Cc1nc(CNC(=O)NCC(O)c2ccc(F)cc2F)cs1 (stereo unspecified) | -6.13 | -21.6
6 | O=C(NCc1nn(-c2ccccc2)c2c1CCC2)N1CCSCC1 | -2.32 | 34
7 | CS(=O)(=O)NC[C@]12COC[C@H]1CN(C(=O)C1CCCCC1)C2 | 7.93 | -3.53
8 | Cc1ccc(CC(=O)N2Cc3nccn3CC(Cn3cccn3)C2)cc1 (stereo unspecified) | 0.0228 | -2.6
9 | CC(=O)c1ccccc1C(=O)NCC1(CO)CC1 | 2.82 | -19.8
10 | CC(C)N1CCO[C@H]2CN(C(=O)c3ccc(N(C)C)cc3)C[C@H]21 | 2.49 | -4.13
11 | c1cn2c(n1)CN(CC1CC1)CC(CN1CCOCC1)C2 (stereo unspecified) | 11.1 | -18
12 | Cc1n[nH]c(=O)c2c(NC(=O)CN3CCCC(C(F)(F)F)C3)oc(C)c12 (stereo unspecified) | -2.66 | -52.6
13 | CN1CCC(c2nnc(CN3CCC(O)CC3)n2C)CC1 | 10.8 | -2.24
14 | Cc1ncsc1CN1CC[C@H]2OCC[C@@]2(C(=O)NC(C)C)C1 | 2.43 | -7.46
15 | Cc1ccsc1C(=O)N1Cc2ccccc2C2(CCN(C)CC2)C1 | 5.26 | 5.47
16 | CCN(Cc1nc(C(C)C)no1)Cc1cccs1 | 0.386 | -23.8
17 | CCN1CCN(CC(O)c2ccc(OC(F)(F)F)cc2)CC1 (stereo unspecified) | 5.22 | -5.3
18 | Cc1cnc(NC(=O)c2ccc(-n3ncc(C#N)c3N)cc2)s1 | 0 | -13.3
